Shown are actives, neighbours in structure and some others; about 7.5% of the full set was active somewhere.
NPC1 prom act: qHTS Assay for NPC1 Promoter Activators; AID 485313, 2010; 2.4% of 320,000 active; Huh7 NPC1 promoter luciferase reporter, 24 h; Potency, µM (doses to about 9.22 µM), actives largely listed as activators; further: nearly all actives have a fitted effect of over 60% in size
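Huh7 reporter cells (NPC1 promoter driving luciferase) are dosed with compound for 24 h at 37 °C, 5% CO2; luciferase detection reagent is then added and luminescence measured after 10 min at ambient temperature.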
SMN2 splice up: qHTS Assay for Enhancers of SMN2 Splice Variant Expression; HEK293 SMN2-luciferase splicing reporter, luminescence, 30-36 h; Potency, µM (titrated, usually from 46.1 µM), usual class: activators; 2.8% of 210,000 active; AID 1458, 2008; further: nearly all actives have a fitted effect of over 55% in size
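HEK293 cells carry an SMN2 […]–luciferase reporter in which exon 7 inclusion puts luciferase in frame. Cells were plated 10-12 h before compound addition, then incubated 30-36 h at 37C. ONE-Glo luminescence was read; sodium butyrate at 4.5 mM final served as control.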
ELG1 genotoxic: qHTS screen for small molecules that induce genotoxicity in human embryonic kidney (HEK293T) cells expressing luciferase-tagged ELG1 | AID 504466, 2011 | HEK293T ELG1-luciferase reporter, luminescence, 16 h | 1.3% of 330,000 active | Potency, µM (highest dose often 46 µM), usual class: activators; further: nearly all actives have a fitted effect of over 60% in size
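DMSO vehicle served as control against compound-treated ELG1-luciferase HEK293T cells; exposure lasted 16 hr at 37 °C and 5% CO2, followed by ONE-Glo luminescence detection after 30 min.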
FLuc counter: qHTS profiling assay for firefly luciferase inhibitor/activator using purifed enzyme and Km concentrations of substrates (counterscreen for miR-21 project). purified FLuc, Km substrates, luminescence inhibition. Potency, µM (doses to about 57.5 µM), usual class: inhibitors. 6.9% of 360,000 active. AID 588342, 2011; further: nearly all actives have a fitted effect of over 55% in size
Target sequence (P08659 whole entry, looked up): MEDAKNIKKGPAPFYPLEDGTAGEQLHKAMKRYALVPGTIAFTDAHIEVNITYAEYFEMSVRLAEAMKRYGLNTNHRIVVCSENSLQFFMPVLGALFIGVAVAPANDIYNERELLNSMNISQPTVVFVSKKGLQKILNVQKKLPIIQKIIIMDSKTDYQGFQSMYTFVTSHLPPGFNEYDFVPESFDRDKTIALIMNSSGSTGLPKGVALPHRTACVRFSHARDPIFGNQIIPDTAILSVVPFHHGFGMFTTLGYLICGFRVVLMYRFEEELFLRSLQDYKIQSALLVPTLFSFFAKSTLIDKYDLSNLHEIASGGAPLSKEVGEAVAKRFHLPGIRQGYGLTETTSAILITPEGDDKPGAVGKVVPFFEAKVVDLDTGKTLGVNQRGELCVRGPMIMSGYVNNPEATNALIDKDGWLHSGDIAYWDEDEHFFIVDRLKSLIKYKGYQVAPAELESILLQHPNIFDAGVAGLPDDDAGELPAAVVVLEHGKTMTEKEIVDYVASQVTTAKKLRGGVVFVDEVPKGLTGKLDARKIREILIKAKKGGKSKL
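Purified P. pyralis luciferase, 10 nM final, with Km-level 10 uM D-luciferin and 10 uM ATP in 50 mM Tris acetate pH 7.5, 10 mM Mg acetate, 0.01% Tween-20, 0.05% BSA; 6-point qHTS titration about 60 µM downward; luminescence read.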
KinaseGlo FLuc: Counterscreen for Luciferase (Kinase-Glo TM) Inhibition | Luciferin 4-monooxygenase (Photuris pensylvanica), Q27757 | Kinase-Glo luciferase, ATP luminescence, 8 min | Potency, µM (doses to about 38.3 µM), usual class: inhibitors | 0.28% of 200,000 active; further: nearly all actives have a fitted effect of over 60% in size
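Luminescence was the read-out, taken after 8-minute incubation at ambient temperature. Luciferase turned over luciferin with 10 uM ATP in imidazole pH 7.2 buffer containing KCl, MgCl2, Tween 20 and BSA.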
Rab9 prom act: qHTS Assay for Rab9 Promoter Activators | AID 485297, 2010 | Potency, µM (doses to about 9.22 µM), most hits filed as activators | Huh7 Rab9 promoter-luciferase reporter, luminescence, 24 h | 2.8% of 320,000 active; further: nearly all actives have a fitted effect of over 60% in size
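Quantitative HTS format; Huh7 Rab9-luciferase reporter cells (1500/well) receive compound 2 h post-plating, incubate 24 h at 37 °C, then get luciferase reagent for 10 min before luminescence reading.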
Numbers stand for hits; [ ] = dose if it differs, or a comment. The call rests on the fitted dose curve; in most records, active means well fitted curve in the direction sought with a large enough effect; inconclusive means small, poorly fitted or top-dose-only effect, or another doubt; inactive means no such curve, though single readings can be large; an effect the other way counts as inactive or inconclusive.

N/C(Cc1cccs1)=N\OC(=O)COc1ccccc1Cl was read as NPC1 prom act inactive, SMN2 splice up inactive, ELG1 genotoxic 23µM, FLuc counter 24µM, KinaseGlo FLuc inactive and Rab9 prom act inconclusive.
Screening Nc1ccc2oc(-c3ccccc3Cl)nc2c1 returned NPC1 prom act inconclusive, SMN2 splice up 2.82µM, ELG1 genotoxic 3.66µM, FLuc counter 1.35µM, KinaseGlo FLuc inactive and Rab9 prom act 0.447µM.
`COc1ccc(F)cc1S(=O)(=O)n1cc(C)nc1-c1ccccc1` gave NPC1 prom act inactive, SMN2 splice up 3.55µM, ELG1 genotoxic inactive, FLuc counter inactive, KinaseGlo FLuc inactive and Rab9 prom act inactive.
`C/C(=N\Nc1nc(C)cc(-c2ccccc2)n1)c1cccc(N)c1` gave NPC1 prom act inactive, ELG1 genotoxic inactive, FLuc counter 3.4µM and Rab9 prom act inactive.
`Nc1nonc1C(=O)N/N=C/c1ccc(-c2ccc(Cl)c(C(=O)O)c2)o1` gave NPC1 prom act inactive, SMN2 splice up inactive, ELG1 genotoxic inactive, FLuc counter inconclusive, KinaseGlo FLuc inactive and Rab9 prom act inactive.
For CC1CCN(c2ccc3nnc(CCC(=O)N4CCN(c5ccccc5F)CC4)n3n2)CC1 the results were NPC1 prom act inactive, ELG1 genotoxic inactive, FLuc counter inactive and Rab9 prom act inactive.
CC(C)(C)c1ccc(OCC(=O)N/N=C/c2ccc(N3CCOCC3)cc2)cc1 was read as NPC1 prom act inactive, SMN2 splice up inactive, ELG1 genotoxic inactive, FLuc counter 5.4µM, KinaseGlo FLuc inactive and Rab9 prom act inactive.
Screening N/C(=N\OC(=O)CCCOc1ccc(Cl)cc1Cl)c1ccccn1 returned NPC1 prom act inactive, SMN2 splice up inactive, ELG1 genotoxic inactive, FLuc counter inactive, KinaseGlo FLuc inactive and Rab9 prom act inactive.
For Cc1ccc(NC(=O)c2cc3ccccc3o2)cc1Cl the results were NPC1 prom act 4µM, ELG1 genotoxic inconclusive, FLuc counter 3.4µM and Rab9 prom act 3.2µM.
Screening Cc1ccsc1/C=N/n1cnnc1 returned NPC1 prom act inactive, ELG1 genotoxic inactive, FLuc counter inactive and Rab9 prom act inactive.
COc1n[nH]c(C(=O)NCc2ccccc2)c1[N+](=O)[O-] was read as NPC1 prom act inactive, SMN2 splice up inactive, ELG1 genotoxic inactive, FLuc counter inconclusive, KinaseGlo FLuc inactive and Rab9 prom act inactive.
`COc1ccc(/C=N/N=C2/NC(=O)C(CC(=O)O)S2)cc1OS(=O)(=O)c1ccccc1` (configuration not stated) gave NPC1 prom act inactive, SMN2 splice up inactive, ELG1 genotoxic inactive, FLuc counter inconclusive, KinaseGlo FLuc inactive and Rab9 prom act inactive.
Screening COc1ccccc1/C=C/C(=O)Nc1ccc(S(=O)(=O)Nc2cc(C)on2)cc1 returned NPC1 prom act inactive, ELG1 genotoxic inactive, FLuc counter 24µM and Rab9 prom act inactive.
Screening Oc1ccc(-c2csc(Nc3cccc4ccccc34)n2)cc1O returned NPC1 prom act inactive, ELG1 genotoxic inactive, FLuc counter inconclusive and Rab9 prom act inactive.
Screening O=C(CCn1ccc2cc(S(=O)(=O)N3CCCC3)ccc21)NCc1ccccc1Br returned FLuc counter inactive.
For COc1cccc(CNC(=O)c2cc3c(s2)-c2c(C)cccc2OC3)c1 the results were SMN2 splice up inactive and FLuc counter inactive.
Screening Fc1ccc(CSc2nnc(-c3ccccn3)o2)cc1 returned NPC1 prom act 1.4µM, ELG1 genotoxic inconclusive, FLuc counter 11µM and Rab9 prom act 2.2µM.
Cc1nn(C)c2c1c(C(F)(F)F)cc(=O)n2CC(=O)Nc1ccc(F)cc1F was read as FLuc counter inactive.
`CC(=O)Nc1cccc(-c2nc(-c3ccccc3)no2)c1` gave FLuc counter 2.39µM.
`COc1ccc(OC)c(-c2csc(N(C)C(=O)c3ccco3)n2)c1` gave NPC1 prom act inactive, ELG1 genotoxic inactive, FLuc counter inconclusive and Rab9 prom act inactive.
For COc1cccc(CNC(=O)C2CCN(c3cnccn3)CC2)c1 the results were NPC1 prom act inactive, SMN2 splice up inactive, ELG1 genotoxic inactive, FLuc counter inactive, KinaseGlo FLuc inactive and Rab9 prom act inactive.
Cc1ccn2c(C(=O)CSc3ccc(Cl)cc3)c(C)nc2c1 was read as NPC1 prom act inactive, SMN2 splice up inactive, ELG1 genotoxic inactive, FLuc counter inactive, KinaseGlo FLuc inactive and Rab9 prom act inactive.
COc1ccc(CNC(=O)c2ccc(CS(=O)(=O)c3ccc(Br)cc3)o2)cc1 was read as NPC1 prom act inactive, ELG1 genotoxic inactive, FLuc counter inactive and Rab9 prom act inactive.
For Cc1sc(NC(=O)c2ccco2)nc1-c1ccccc1 the results were NPC1 prom act 3.5µM, SMN2 splice up 4.5µM, ELG1 genotoxic inconclusive, FLuc counter 2.1µM, KinaseGlo FLuc inactive and Rab9 prom act 1.6µM.
Screening CC(=O)N1CCCc2cc(S(=O)(=O)N3CCCC(C(=O)Nc4ccccc4C)C3)ccc21 (configuration not stated) returned NPC1 prom act inactive, ELG1 genotoxic inactive, FLuc counter inactive and Rab9 prom act inactive.
For CC(=O)Nc1ccc(-c2csc(N/N=C\c3ccncc3)n2)cc1 the results were NPC1 prom act inactive, ELG1 genotoxic inactive, FLuc counter 7.6µM and Rab9 prom act inactive.
For COc1cccc(C(=O)Nc2ccccc2N2CCCC2)c1 the results were NPC1 prom act inactive, SMN2 splice up inactive, ELG1 genotoxic inactive, FLuc counter inactive, KinaseGlo FLuc inactive and Rab9 prom act inactive.
Screening COc1cccc(NC(=O)C2CC(=O)N(c3ccc(Br)cc3)C2)c1 (configuration not stated) returned SMN2 splice up inactive and FLuc counter inactive.
`O=S(=O)(Nc1cccc(-c2cn3c(n2)SCC3)c1)c1ccc(F)cc1F` gave NPC1 prom act inactive, ELG1 genotoxic inactive, FLuc counter inactive and Rab9 prom act inactive.
Screening O=C(CCl)N(C/C=C/c1ccccc1)c1ccc2c(c1)OCCO2 returned NPC1 prom act inactive, SMN2 splice up inactive, ELG1 genotoxic inactive, FLuc counter 23.9µM, KinaseGlo FLuc inactive and Rab9 prom act inactive.
Screening O=C(OCC(=O)N1CCN(c2ccccc2)CC1)c1cccc([N+](=O)[O-])c1 returned NPC1 prom act inactive, ELG1 genotoxic inactive, FLuc counter inactive and Rab9 prom act inactive.
For CC(=O)c1ccccc1NC(=O)C1CCCN(C(=O)c2ccc(Cl)cc2)C1 (configuration not stated) the results were NPC1 prom act inactive, ELG1 genotoxic inactive, FLuc counter inactive and Rab9 prom act inactive.
For O=C(NCCc1c[nH]c2ccccc12)c1ccc2c(c1)OCO2 the results were NPC1 prom act 1.1µM, ELG1 genotoxic inconclusive, FLuc counter 6.7µM and Rab9 prom act 1.3µM.

Compound activity (PubChem BioAssay)
